PubChem BioAssay
Active and inactive are the calls of the source.

Tests used:
Albumin (Bos taurus) = Albumin (Bos taurus) (UniProt P02769); experiment: bovine serum albumin binders on microarray, profiling panel, artefact control for SMM control protein annotation, biochemical, small-molecule microarray, Alexa647 label, 635/667 nm fluorescence (AID 1118); details: BSA-A647 binding, fluorescence 635 nm, higher = more signal;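 also: score merges 667 nm emission intensity and signal-to-noise per printed compound spot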
Chain of Albumin (Bos taurus) (P02769 whole entry, looked up): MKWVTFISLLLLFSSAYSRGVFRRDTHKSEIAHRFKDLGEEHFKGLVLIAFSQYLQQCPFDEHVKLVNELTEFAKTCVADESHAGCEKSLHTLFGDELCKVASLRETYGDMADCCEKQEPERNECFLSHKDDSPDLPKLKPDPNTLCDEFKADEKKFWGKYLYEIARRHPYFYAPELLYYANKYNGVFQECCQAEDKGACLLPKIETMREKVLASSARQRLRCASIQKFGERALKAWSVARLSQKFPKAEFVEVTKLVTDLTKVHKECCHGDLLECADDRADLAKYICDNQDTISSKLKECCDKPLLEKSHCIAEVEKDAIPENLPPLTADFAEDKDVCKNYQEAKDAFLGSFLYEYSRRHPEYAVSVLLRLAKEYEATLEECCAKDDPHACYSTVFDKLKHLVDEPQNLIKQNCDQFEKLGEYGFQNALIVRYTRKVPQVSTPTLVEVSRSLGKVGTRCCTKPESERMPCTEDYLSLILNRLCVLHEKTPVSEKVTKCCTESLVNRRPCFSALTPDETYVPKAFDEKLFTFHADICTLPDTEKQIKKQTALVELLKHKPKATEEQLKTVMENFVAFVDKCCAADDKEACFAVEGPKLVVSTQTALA

[1] = small-molecule microarray binders of probe aXIP, primary screen, biochemical, NeuroSMM set, 635/667 nm fluorescence (AID 1119); details: higher = more signal, called active from +8 up or from −8 down;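 also: probe is the protein aXip251-270 applied at 1 µg/mL to compound-printed slides; binding of probe to printed compounds measured as 667 nm fluorescence plus signal to noise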
[2] = small-molecule binders of probe aNOTCH3, primary screen, biochemical, small-molecule microarray, 635/667 nm fluorescence (AID 1120); details: higher = more signal;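 also: probe is a biotin-tagged antibody raised against NOTCH3 rather than NOTCH3 protein; score merges spot fluorescence near 667 nm with spot signal to noise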
[3] = small-molecule binders of probe aNOTCH2, primary screen, biochemical, small-molecule microarray, 635/667 nm fluorescence (AID 1121); details: higher = more signal;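 also: score merges feature fluorescence read at 667 nm with its signal to noise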
[4] = target: Carbonic anhydrase 2 (Homo sapiens) (UniProt P00918); experiment: CAII small-molecule binders, profiling panel, biochemical, small-molecule microarray, Alexa647-labelled CAII (AID 1122); details: CAII-A647 binding fluorescence, higher = more signal
[5] = COS7 lysate on small-molecule microarray, probe aHis, 635 nm (AID 1123); details: COS7 cell lysate, fluorescence, higher = more signal;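 also: z-score combines 667nm fluorescence intensity with signal-to-noise per printed compound spot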
[6] = compound binding in COS7 lysate, probe aLAP1, primary screen, cell lysate, small-molecule microarray (AID 1124); details: probe aLAP1, fluorescence, higher = more signal;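 also: lysate comes from COS7 cells expressing LAP1 and is applied at 0.3 µg/mL; score merges spot fluorescence near 667 nm with signal-to-noise over triplicate slides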
Sam68 (KHDRBS1) = experiment: Sam68 small-molecule binders, primary screen, biochemical, small-molecule microarray, 635 nm fluorescence (AID 1125); details: small-molecule microarray binding, higher = more signal;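 also: score merges 667 nm channel intensity with signal to noise over triplicate slides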
[7] = system: Chordin-like protein 2 (CHRDL2); experiment: CHRDL2 small-molecule binders, primary screen, biochemical, small-molecule microarray, 635 nm fluorescence (AID 1126); details: small-molecule microarray binding, fluorescence 635 nm; higher = more signal;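 also: printed compound slides probed with Chrdl2 protein at 4 µg/mL for 1 h at 4 C; score merges 667 nm emission intensity with signal to noise over three replicate slides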
[8] = target: Concanavalin-A (Canavalia ensiformis) (UniProt P02866); experiment: ConA small-molecule binders, primary screen, artefact control for SMM control protein annotation, biochemical, small-molecule microarray, Alexa647 label, 635 nm (AID 1127); details: ConA-A647 binding fluorescence, higher = more signal;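 also: z combines 667 nm emission intensity with signal-to-noise across three replicate slides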
Chain of Concanavalin-A (Canavalia ensiformis) (P02866 whole entry, looked up): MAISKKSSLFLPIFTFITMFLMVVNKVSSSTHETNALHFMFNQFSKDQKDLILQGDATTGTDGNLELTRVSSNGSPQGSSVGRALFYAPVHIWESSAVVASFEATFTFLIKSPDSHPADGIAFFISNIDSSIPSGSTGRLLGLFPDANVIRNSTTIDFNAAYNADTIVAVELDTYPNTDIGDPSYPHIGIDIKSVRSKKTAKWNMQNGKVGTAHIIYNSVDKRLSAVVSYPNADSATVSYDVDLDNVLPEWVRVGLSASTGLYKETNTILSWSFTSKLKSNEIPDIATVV

[9] = anti-His antibody binders, primary screen, artefact control for SMM control protein annotation, biochemical, small-molecule microarray, 635 nm fluorescence (AID 1128); details: anti-His Alexa647 antibody binding, higher = more signal;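 also: score merges feature fluorescence with signal-to-noise for each printed compound spot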
[10] = system: Human papillomavirus type 1a E7 protein (residues 1-88); experiment: HPV1a E7 small-molecule binders, primary screen, biochemical, small-molecule microarray, residues 1-88, 635 nm (AID 1129); details: small-molecule microarray binding, fluorescence 635 nm; higher = more signal
[11] = target: Focal adhesion kinase 1 (Homo sapiens) (UniProt Q05397); experiment: small-molecule microarray binders of FAK, primary screen, biochemical, 635/667 nm fluorescence, BSA, DTT (AID 1130); details: PTK2 binding, 635 nm fluorescence, higher = more signal;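 also: composite of spot emission at 667 nm and signal to noise over triplicate slides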
Chain of Focal adhesion kinase 1 (Homo sapiens) (Q05397 whole entry, looked up): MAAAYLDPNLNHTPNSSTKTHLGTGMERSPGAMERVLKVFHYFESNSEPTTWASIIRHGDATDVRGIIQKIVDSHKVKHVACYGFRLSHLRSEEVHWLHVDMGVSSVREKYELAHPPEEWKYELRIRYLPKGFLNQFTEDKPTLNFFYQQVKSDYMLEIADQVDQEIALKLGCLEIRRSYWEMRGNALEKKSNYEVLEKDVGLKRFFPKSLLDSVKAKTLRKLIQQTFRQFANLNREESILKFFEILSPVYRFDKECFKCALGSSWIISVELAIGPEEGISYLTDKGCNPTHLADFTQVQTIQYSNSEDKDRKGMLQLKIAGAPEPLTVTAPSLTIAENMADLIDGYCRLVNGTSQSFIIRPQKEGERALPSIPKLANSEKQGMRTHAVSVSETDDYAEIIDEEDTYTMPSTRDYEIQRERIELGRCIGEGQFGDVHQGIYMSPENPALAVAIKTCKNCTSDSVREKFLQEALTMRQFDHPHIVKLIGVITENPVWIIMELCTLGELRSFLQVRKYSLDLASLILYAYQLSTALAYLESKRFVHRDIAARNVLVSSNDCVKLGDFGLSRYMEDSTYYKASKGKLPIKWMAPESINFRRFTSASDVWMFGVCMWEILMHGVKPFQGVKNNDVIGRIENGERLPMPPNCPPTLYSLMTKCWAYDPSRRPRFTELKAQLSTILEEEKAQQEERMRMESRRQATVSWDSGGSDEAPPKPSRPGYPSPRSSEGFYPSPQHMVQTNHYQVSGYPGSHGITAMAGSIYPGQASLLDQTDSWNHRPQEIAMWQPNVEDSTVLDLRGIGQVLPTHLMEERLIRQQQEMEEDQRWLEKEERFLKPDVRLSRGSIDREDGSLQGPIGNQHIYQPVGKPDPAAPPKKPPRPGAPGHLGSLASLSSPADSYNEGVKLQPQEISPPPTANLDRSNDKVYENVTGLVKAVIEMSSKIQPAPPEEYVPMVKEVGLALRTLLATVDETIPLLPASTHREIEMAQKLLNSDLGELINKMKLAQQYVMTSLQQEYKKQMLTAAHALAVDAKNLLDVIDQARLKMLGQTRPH

[12] = system: Fibrinogen (Alexa647-labelled); experiment: fibrinogen binders on compound microarrays, profiling panel, artefact control for SMM control-protein annotation, biochemical, small-molecule microarray, 635/667 nm fluorescence (AID 1131); details: fibrinogen-A647 binding fluorescence, higher = more signal;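 also: z-score merges 667 nm fluorescence with per-spot signal-to-noise over triplicate slides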
[13] = target: Follistatin (Homo sapiens) (UniProt P19883); experiment: follistatin binders on small-molecule microarrays, primary screen, biochemical, small-molecule microarray, 635/667 nm fluorescence (AID 1132); details: FST binding, 635 nm fluorescence, higher = more signal
Chain of Follistatin (Homo sapiens) (P19883 whole entry, looked up): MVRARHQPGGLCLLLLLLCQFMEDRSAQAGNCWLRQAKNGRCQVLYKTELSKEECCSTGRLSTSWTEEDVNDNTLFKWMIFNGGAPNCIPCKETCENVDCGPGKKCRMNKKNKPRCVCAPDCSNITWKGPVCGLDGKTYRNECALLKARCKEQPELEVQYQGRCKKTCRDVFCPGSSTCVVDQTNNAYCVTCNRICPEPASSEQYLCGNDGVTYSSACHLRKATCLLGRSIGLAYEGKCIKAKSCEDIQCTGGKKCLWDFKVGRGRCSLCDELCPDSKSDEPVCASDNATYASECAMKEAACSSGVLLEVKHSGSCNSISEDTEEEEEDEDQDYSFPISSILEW

[14] = target: Fibroblast growth factor 2 (Homo sapiens) (UniProt P09038); experiment: FGF2 binders on small-molecule microarrays, primary screen, biochemical, small-molecule microarray, 635/667 nm fluorescence (AID 1133); details: small-molecule microarray binding, FGF2, fluorescence 635/667; higher = more signal
Chain of Fibroblast growth factor 2 (Homo sapiens) (P09038 whole entry, looked up): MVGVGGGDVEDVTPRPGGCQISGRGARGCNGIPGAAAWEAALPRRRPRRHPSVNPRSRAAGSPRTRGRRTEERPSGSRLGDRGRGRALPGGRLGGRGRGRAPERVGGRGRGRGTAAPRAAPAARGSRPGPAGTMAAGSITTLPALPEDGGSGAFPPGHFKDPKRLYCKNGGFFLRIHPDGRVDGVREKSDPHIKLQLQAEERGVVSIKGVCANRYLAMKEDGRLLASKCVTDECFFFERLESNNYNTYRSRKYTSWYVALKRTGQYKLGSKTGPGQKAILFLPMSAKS

[15] = mitochondrial membrane potential change in A549 cells, profiling panel, cell-based, JC-1 fluorescence, basal, 24 h, 100 nL (AID 1138); details: higher = more signal;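 also: A549 lung adenocarcinoma cells under basal conditions with no added stimulus; test concentration not given here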
Lefty1 = Lefty1 binders on small-molecule microarrays, primary screen, biochemical, small-molecule microarray, 635/667 nm fluorescence (AID 1139); details: small-molecule microarray binding, fluorescence 635/667; higher = more signal
[16] = system: wheat germ agglutinin (Triticum aestivum), Alexa647-labelled; experiment: wheat germ agglutinin binders on compound microarrays, profiling panel, artefact control for SMM control-protein annotation, biochemical, small-molecule microarray, 635/667 nm fluorescence (AID 1140); details: WGA-A647 binding, 635 nm fluorescence, higher = more signal;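 also: score merges 667 nm feature emission with signal to noise over triplicate slides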
[17] = target: Luciferin 4-monooxygenase (Photinus pyralis) (UniProt P08659); experiment: firefly luciferase enzyme inhibitors, primary screen, biochemical, luminescence, purified enzyme, 2006 set (AID 1141); details: SteadyGlo luminescence, 30 min, higher = more signal, called active from +8 up or from −8 down;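 also: cell-free assay with purified firefly luciferase at 100 ng per well in PBS; test concentration not given here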
Chain of Luciferin 4-monooxygenase (Photinus pyralis) (P08659 whole entry, looked up): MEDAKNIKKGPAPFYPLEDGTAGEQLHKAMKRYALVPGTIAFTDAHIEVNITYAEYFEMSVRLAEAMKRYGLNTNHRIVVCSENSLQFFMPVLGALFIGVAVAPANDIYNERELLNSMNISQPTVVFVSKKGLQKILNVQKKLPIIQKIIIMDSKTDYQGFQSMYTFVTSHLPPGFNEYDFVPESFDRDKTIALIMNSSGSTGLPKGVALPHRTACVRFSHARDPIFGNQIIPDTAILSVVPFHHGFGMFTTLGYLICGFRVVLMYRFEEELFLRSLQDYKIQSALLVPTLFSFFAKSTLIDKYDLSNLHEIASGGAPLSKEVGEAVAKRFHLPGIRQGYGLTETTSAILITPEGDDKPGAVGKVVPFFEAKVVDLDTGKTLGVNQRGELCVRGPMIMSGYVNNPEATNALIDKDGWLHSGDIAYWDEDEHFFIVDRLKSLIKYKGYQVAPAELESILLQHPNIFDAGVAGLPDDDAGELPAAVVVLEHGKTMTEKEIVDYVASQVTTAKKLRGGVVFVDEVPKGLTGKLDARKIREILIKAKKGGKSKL

SMILES	composite z-score (Albumin (Bos taurus))	composite Z-score [1]	composite z-score [2]	composite z-score [3]	composite z-score [4]	composite z-score [5]	composite z-score [6]	composite z-score (Sam68 (KHDRBS1))	composite z-score [7]	composite z-score [8]	composite z-score [9]	composite z-score [10]	composite z-score [11]	composite z-score [12]	composite z-score [13]	composite z-score [14]	z-score [15]	composite z-score (Lefty1)	composite z-score [16]	z-score [17]
CCN1C(=O)[C@H]2[C@H]3[C@H](O)[C@H](O)CC(=NOC(C)CN4CCCc5nc(C)c(C)cc54)[C@@H]3CC[C@H]2C1=O (stereo not given in full)	-0.558	0.635 (inactive)	0.148	0.0137	0.014	-0.0995	0.284	1.05	0.893	-0.471	-0.245	0.509	0.335	0.116	0.703	0.462	0.623	0.737	-0.393	0.126 (inactive)
CCc1cc2c(nc1CC)CCN(CCC(C)=NOC[C@@H](C)[C@H](OCc1ccccc1)C(C)C)C2	0.742	0.551 (inactive)	-0.443	-0.135	-0.25	-0.171	-0.383	-0.16	-1.05	-1.12	2.64	-0.684	-0.846	-1.69	-0.862	-1.39	0.874	-0.465	-0.323	-1.77 (inactive)
CC(C)(C)N1C(=O)[C@H]2[C@H]3[C@H](O)[C@H](O)CC(=NNC(=O)OCc4ccccc4)[C@@H]3CC[C@H]2C1=O	0.303	-0.151 (inactive)	0.073	-0.0515	0.0243	0.728	0.3	0.692	0.397	0.87	0.0938	0.486	0.32	0.459	0.258	0.704	-0.202	0.34	0.433	-0.728 (inactive)
CC(C)(C)N1C(=O)[C@H]2[C@H]3[C@H](O)[C@H](O)CC(=NOC[C@@H](O)COCc4ccco4)[C@H]3CC[C@H]2C1=O	0.383	-0.0443 (inactive)	-0.128	-0.117	0.282	0.327	0.72	0.396	0.479	0.315	0.606	0.237	-0.136	0.0824	-0.22	0.249	0.0624	-0.0429	0.495	-0.011 (inactive)
CCOC(=O)[C@H](Cc1ccccc1)NC(=O)CCC1CC(OC(=O)NCc2cccc3ccccc23)CC2(CCCC(COC(=O)NCC3CCCCC3)O2)O1 (stereo not given in full)	-0.112	0.878 (inactive)	0.0713	-0.123	0.0394	0.745	0.395	1.18	0.54	0.702	1.05	1.06	0.289	0.923	0.421	0.754	0.624	0.826	-0.264	0.632 (inactive)
O=C1C[C@@H](O)[C@@H](O)[C@@H]2[C@@H]3C(=O)N(c4ccc(F)cc4F)C(=O)[C@@H]3CC[C@H]12	0.422	-0.0025 (inactive)	0.0257	-0.102	0.104	0.517	0.0172	0.495	0.571	0.44	0.387	0.503	0.0336	0.428	0.549	0.401	-0.834	0.645	0.304	-0.211 (inactive)
CCOC(=O)NN=C1C[C@@H](O)[C@@H](O)[C@@H]2[C@@H]3C(=O)N(C[C@@H]4CCCO4)C(=O)[C@@H]3CC[C@H]12	0.34	-0.161 (inactive)	-0.0057	-0.15	-0.144	0.19	0.299	0.31	0.245	0.111	0.57	0.317	0.43	0.835	0.308	0.342	-0.311	0.293	0.0337	0.515 (inactive)
COc1ccc(OC[C@@H]2CC3[C@@H](c4ccc(Br)cc4)[C@H](C)CC[C@H]3C(=O)O2)cc1 (stereo not given in full)	0.733	-0.644 (inactive)	-0.023	-0.18	-0.117	-0.037	0.196	-0.218	0.584	-0.758	-1.08	-0.291	-0.0102	0.563	0.57	0.29	-0.296	0.74	0.282	0.294 (inactive)
CC(CCC(=O)OC[C@H]1O[C@H](C#Cc2ccccc2)C=C[C@@H]1Oc1ccc(C)cc1)=NOC(C)CN1CCCCc2nc(C)c(C)cc21 (stereo not given in full)	0.473	1.48 (inactive)	-0.0377	0.161	0.346	0.938	0.214	0.313	-0.168	-0.207	-0.578	0.203	0.603	-0.626	-0.463	-0.426	0.856	-0.034	0.222	1.08 (inactive)
CCN1C(=O)[C@H]2[C@H]3[C@H](O)[C@H](O)CC(=NOC[C@@H](O)[C@H]4O[C@@H]5OC(C)(C)O[C@@H]5[C@H]4O)[C@@H]3CC[C@H]2C1=O	0.0226	-0.485 (inactive)	-0.299	-0.0662	0.343	0.324	-0.203	-0.0334	-0.736	-0.406	-0.072	-0.144	-0.212	-0.0432	0.387	0.383	-0.548	0.0533	-0.0038	-0.819 (inactive)
CON=C(C)CCC(=O)OC[C@H]1O[C@H](C#Cc2ccccc2)C=C[C@@H]1Oc1ccc(C)cc1	0.468	-0.054 (inactive)	-0.0111	-0.0751	0.263	0.661	0.232	0.626	0.479	0.491	0.377	0.54	0.122	0.354	0.398	0.344	-0.656	0.569	0.279	-3.61 (inactive)
